TcdB inh: TcdB glycohydrolase inhibitors, primary screen, biochemical, single point, plate reader; Toxin B (Clostridioides difficile), P18177; TcdB glycohydrolase enzymatic assay; inhibition, % at 9.99 µM; hit rate 0.24% among 350,000; AID 652162, 2013; in the data active = inhibition above about 10%
FadD28 binding: inhibitors of FadD28 bisubstrate probe binding, primary screen, biochemical, fluorescence polarization, single point; Mycobacterium tuberculosis FadD28 fatty-acid-AMP ligase; inhibition, % at 12.5 µM; hit rate 0.22% among 360,000; in the data active = inhibition above about 8.5%, passing the limit was not always enough
Mtb BioA inh: M. tuberculosis BioA enzyme inhibitors, primary screen, biochemical, plate reader, single point, HTS; purified M. tuberculosis BioA enzyme; AID 602481, 2012; 7,8-diaminopelargonic acid synthase BioA (Mycobacterium tuberculosis); hit rate 0.096% among 360,000; inhibition, % at 9.99 µM; in the data active = inhibition above about 40%
Y pestis TopoI: Yersinia pestis topoisomerase I inhibitors, primary screen, biochemical, cleavage product accumulation, plate reader, single point | DNA topoisomerase I (Yersinia pestis CO92) | Y. pestis Topo-I cleavage product accumulation | activity, % at 10 µM | hit rate 0.064% among 360,000 | AID 504884, 2011; in the data active = activity above about 50%, passing the limit was not always enough
Vc quorum ag: inducers of Vibrio cholerae quorum light production without autoinducers, primary screen, BH1578 luxS cqsA deficient, single point; V. cholerae BH1578 lux reporter, luminescence, 6 h; activation, % at 18.7 µM; hit rate 0.16% among 350,000; AID 588436, 2011; in the data active = activation mostly above about 9.7%, no sharp cut-off
Starred values were filed as active, the others as inactive; i = inactive; ? = inconclusive; · = no result given. The list is not random: actives were taken first. Their share in the collection is about 0.58%.

SMILES	TcdB inh	FadD28 binding	Mtb BioA inh	Y pestis TopoI	Vc quorum ag
O=c1[nH][nH]c2c(N=Cc3ccccc3O)ccc(F)c12	-1	16*	1	-24	i
C[C@H](CO)N1C[C@H](C)[C@@H](CN(C)Cc2ccc(-c3ccccc3)cc2)Oc2ccc(NC(=O)Cc3cn(C)c4ccccc34)cc2CC1=O	0	·	·	·	·
CCN(CC(=O)Nc1c(F)cccc1F)C(=O)c1ccc(S(=O)(=O)N2CCCC2)cc1	-3	-4	0	-1	-2
Oc1ccc(Nc2nc(Cl)nc(NCc3ccco3)n2)cc1	13*	-1	·	-5	i
COC(=O)c1ccc(COc2ccc(/C=N/NC(N)=S)cc2)o1	1	51*	-1	-2	i
Cc1cc(C(=O)NCc2cc(C(=O)O)oc2C)c(C)o1	·	-3	0	3	17*
Oc1cccc(/C=N/N(Cc2ccccc2)c2ccccc2)c1	0	-1	·	-23	1
Cc1nc(NC(=O)c2ccc(Cl)cc2)nc2cc3c(cc12)OCO3	·	0	-2	2	0
COCC#Cc1cnc2c(c1)C(=O)N([C@H](C)CO)C[C@H](C)[C@H](CN(C)C(=O)c1cccc(F)c1)O2	0	·	-1	·	·
C/C=C/c1ccc2c(c1)O[C@H](CN(C)Cc1cccc(F)c1)[C@@H](C)CN([C@H](C)CO)S2(=O)=O	-1	·	2	·	·
CCN(CC)c1ccc2cc(-c3nc4ccccc4[nH]3)c(=O)oc2c1	·	0	-10	-7	i
O=C(Cc1ccncc1)NCC[C@H]1CC[C@@H](NC(=O)C2CCCC2)[C@H](CO)O1	-2	·	-3	·	·
COc1ccc2nccc(/C=C/c3ccnc4ccc(OC)cc34)c2c1	13*	-3	2	21	i
CCCc1cc(Nc2ccccc2)n2ncnc2n1	-3	-2	2	1	1
Cc1ccc(S(=O)(=O)Nc2cccnc2Oc2ccc(Cl)cc2)cc1	14*	-2	·	-5	i
CC1CCN(c2oc(Cc3cccc4ccccc34)nc2C#N)CC1	·	3	-1	55*	·
C[C@@H]1CN([C@@H](C)CO)C(=O)c2cc(NC(=O)CCC(F)(F)F)ccc2O[C@@H](C)CCCCO[C@@H]1CN(C)CC1CCCCC1	·	·	3	·	·
Cc1cc2nc3ccc(=[N+](C)C)cc-3sc2cc1N	·	1	·	419*	0
O=C(C[C@@H]1CC[C@@H]2[C@H](COC[C@H](O)CN2C(=O)c2ccccn2)O1)NC1CCC1	12*	·	0	·	·
CC(C)n1c(NCCO)nc2ccccc21	1	0	·	9	i
CC(Oc1ccc(F)cc1)C(=O)Nc1ccccc1N1CCCCC1 (stereo not given)	0	-1	1	65*	i
C[C@H](CO)N1C[C@H](C)[C@@H](CN(C)C(=O)CCC(F)(F)F)OCCCC[C@H](C)Oc2ccc(NS(=O)(=O)c3cn(C)cn3)cc2C1=O	0	·	-3	·	·
CCNC(=O)C[C@@H]1C=C[C@@H](NS(=O)(=O)c2ccc(C)cc2)[C@@H](CO)O1	0	·	2	·	·
CO[C@@H]1CN(C)C(=O)c2cc(NC(C)=O)ccc2OC[C@@H](C)N(Cc2cccc(F)c2)C[C@H]1C	-2	·	0	·	·
O=S(=O)(O)c1cc(O)c2c(O)c(N=Nc3cc(Cl)ccc3O)c(S(=O)(=O)O)cc2c1	·	?	5	65*	i
SMILES	TcdB inh	FadD28 binding	Mtb BioA inh	Y pestis TopoI	Vc quorum ag
COc1cc(-c2n[nH]c(=S)n2/N=C/c2cccn2C)cc(OC)c1OC	11*	-3	·	3	-1
O=C(O)c1ccc(-c2ccc(O)c(F)c2)cc1	18*	-1	-3	2	i
O=C(Cc1cccnc1)N1CC(=O)N2[C@@H](CO)[C@H](c3ccc(C#CC4CCCC4)cc3)[C@@H]2C1	1	·	·	·	·
Cc1ccc(S(=O)(=O)NCC[C@@H]2CC[C@H](NC(=O)Nc3ccccc3F)[C@H](CO)O2)cc1	1	·	4	·	·
COc1c(Br)cc(Br)cc1/C=N/n1c(C)nnc1C	·	-3	9	-1	5.6*
NS(=O)(=O)c1ccc(Nc2nc(-c3ccc(O)cc3O)cs2)cc1	·	40*	·	-39	-5
O=C(O)C1C(=O)NCC1c1ccccc1 (stereo not given)	24*	-4	·	3	0
CCCC#Cc1ccc2c(c1)O[C@@H](CN(C)C(=O)C1CCCCC1)[C@H](C)CN([C@@H](C)CO)S2(=O)=O	·	·	0	·	·
O=C(NCC1CCCCC1)[C@H]1[C@H](CO)[C@H]2Cn3c(cccc3=O)[C@@H]1N2CCc1ccccc1	0	·	1	·	·
CC(C)(C)c1csc(NC(=O)Cn2c(=O)oc3ccccc32)n1	·	11*	8	-2	-1
CCCc1cn([C@H]2C[C@@H]3O[C@H](CO)CC[C@@H]3O[C@@H]2CCc2ccc(-c3ccccc3C#N)cc2)nn1	1	·	·	·	·
CO[C@H]1CN(C)C(=O)c2cc(NC(=O)c3ccccc3F)ccc2OC[C@H](C)N(C(=O)c2ccccc2F)C[C@H]1C	1	·	0	·	·
O=C(CN1CCCCC1)Nc1ccc(Br)cc1[N+](=O)[O-]	1	0	0	9	48*
O=C(O)c1[nH]c2ccccc2c1C(c1cc(Br)ccc1O)c1c(C(=O)O)[nH]c2ccccc12	1	35*	1	-7	0
Cc1c(Cl)cccc1-n1c(SCC(=O)NCc2cccs2)nnc1-c1ccncc1	·	0	14	17	0
O=C(C[C@H]1CC[C@@H](NC(=O)c2cccnc2)[C@H](CO)O1)NCc1ccncn1	0	·	0	·	·
COC(=O)Cc1ccc(NC(=S)NCc2ccc(OC)cc2)cc1	23*	0	2	5	0
COc1cc(/C=N/NC(=O)c2cc(C)oc2C)ccc1O	4	-3	-2	1	i
O=S(=O)(NC1CCCCCCC1)c1ccc(F)cc1	12*	-4	1	8	i
COc1ccccc1CNC(=O)CNC(=O)N1CC(=O)Nc2ccccc21	11*	0	0	1	0
O=c1cc(-c2ccccc2Cl)oc2c(NS(=O)(=O)c3cc(Cl)cc(Cl)c3O)ccc(O)c12	·	13*	2	-2	0
C[C@H](CO)N1C[C@H](C)[C@@H](CN(C)C(=O)C2CC2)Oc2ncc(C#Cc3ccccc3F)cc2C1=O	-1	·	0	·	·
NC(=S)N=Nc1c(O)[nH]c2ccc(F)cc12	1	1	·	-10	-1
Oc1ccccc1CNc1cccc2cccnc12	-2	-2	·	0	0
COc1ccccc1NC(=O)COC(=O)c1cc2ccccc2cc1O	1	-4	-3	2	2

Compound activity deposited in PubChem by Broad Institute.
